Data taken from publication PMC7862700, “An all-to-all approach to the identification of sequence-specific readers for epigenetic DNA modifications on cytosine”.

Assays:
Test in all cases: DAPPL (digital affinity profiling via proximity ligation, sequencing); 10 mM Tris-HCl pH 7.5, 50 mM NaCl, 1 mM DTT, 4% glycerol, room temperature, 30 min; GST-TFs on glutathione beads, 16-mer random dsDNA library, 0.1% formaldehyde crosslink after washing; high values mean tight binding
FLI1 = target: T1, FLI1 (Homo sapiens, UniProt Q01543 1-452); settings: protein: recombinant; tags: N-terminal GST; dsDNA, one strand shown
T1 sequence: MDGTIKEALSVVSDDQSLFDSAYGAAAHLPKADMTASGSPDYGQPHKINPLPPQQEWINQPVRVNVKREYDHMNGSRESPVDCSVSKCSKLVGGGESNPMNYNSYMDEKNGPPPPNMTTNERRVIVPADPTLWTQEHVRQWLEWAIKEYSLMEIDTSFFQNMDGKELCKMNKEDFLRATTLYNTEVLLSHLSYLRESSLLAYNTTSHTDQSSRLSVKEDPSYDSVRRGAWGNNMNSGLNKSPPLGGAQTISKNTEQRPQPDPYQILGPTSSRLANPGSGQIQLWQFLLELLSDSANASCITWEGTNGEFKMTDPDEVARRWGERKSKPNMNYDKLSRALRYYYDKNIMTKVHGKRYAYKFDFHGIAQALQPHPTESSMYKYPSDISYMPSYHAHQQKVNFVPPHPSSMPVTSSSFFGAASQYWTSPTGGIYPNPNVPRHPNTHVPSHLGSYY
How it was run: (§1)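 The binding signal reported is, for every hexamer, its read frequency for a factor over its read frequency for the tag-only sample. Reads came from pools of yeast-expressed, GST-fused human transcription factors on glutathione beads, barcoded with DNA and mixed with that sample, which were incubated with 200 nmole of a random double-stranded 16-mer DNA library in Tris/NaCl/DTT/glycerol buffer at room temperature for 30 min. After washing, the pools were crosslinked with 0.1% formaldehyde, proximity-ligated with BsaI/T4 ligase for 1 h at 37 °C, PCR-amplified and sequenced on an Illumina NextSeq500.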

ELK1 = target: T2, ELK1 (Homo sapiens, UniProt P19419 1-428); settings: protein: recombinant; tags: N-terminal GST; dsDNA, one strand shown
T2 sequence: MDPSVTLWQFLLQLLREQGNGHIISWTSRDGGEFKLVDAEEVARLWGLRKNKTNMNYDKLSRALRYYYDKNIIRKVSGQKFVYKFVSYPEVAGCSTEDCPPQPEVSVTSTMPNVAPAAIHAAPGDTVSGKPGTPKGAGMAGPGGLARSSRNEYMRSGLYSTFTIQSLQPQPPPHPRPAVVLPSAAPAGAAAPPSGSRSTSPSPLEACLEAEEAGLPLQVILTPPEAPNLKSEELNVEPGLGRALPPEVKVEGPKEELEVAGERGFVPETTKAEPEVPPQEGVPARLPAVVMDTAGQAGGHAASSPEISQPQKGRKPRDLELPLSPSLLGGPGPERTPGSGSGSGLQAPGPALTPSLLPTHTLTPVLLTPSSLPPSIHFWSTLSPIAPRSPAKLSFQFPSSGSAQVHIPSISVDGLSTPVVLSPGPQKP
How it was run: as §1

GABPA = target: T3, GABPA (Homo sapiens, UniProt Q06546 1-454); settings: protein: recombinant; tags: N-terminal GST; dsDNA, one strand shown
T3 sequence: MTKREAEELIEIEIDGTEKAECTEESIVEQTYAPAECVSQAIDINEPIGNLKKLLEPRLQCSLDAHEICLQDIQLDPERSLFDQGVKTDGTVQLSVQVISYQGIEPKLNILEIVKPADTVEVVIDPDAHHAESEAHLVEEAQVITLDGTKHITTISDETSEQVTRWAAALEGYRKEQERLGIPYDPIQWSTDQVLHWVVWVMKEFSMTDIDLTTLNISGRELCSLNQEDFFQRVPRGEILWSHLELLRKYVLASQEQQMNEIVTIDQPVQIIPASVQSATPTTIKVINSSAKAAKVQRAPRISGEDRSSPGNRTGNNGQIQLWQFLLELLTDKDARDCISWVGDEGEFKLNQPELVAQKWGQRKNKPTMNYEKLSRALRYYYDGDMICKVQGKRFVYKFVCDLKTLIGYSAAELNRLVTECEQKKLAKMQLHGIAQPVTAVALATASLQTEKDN
How it was run: as §1

ERG = target: T4, ERG (Homo sapiens, UniProt P11308 1-479); settings: protein: recombinant; tags: N-terminal GST; dsDNA, one strand shown
T4 sequence: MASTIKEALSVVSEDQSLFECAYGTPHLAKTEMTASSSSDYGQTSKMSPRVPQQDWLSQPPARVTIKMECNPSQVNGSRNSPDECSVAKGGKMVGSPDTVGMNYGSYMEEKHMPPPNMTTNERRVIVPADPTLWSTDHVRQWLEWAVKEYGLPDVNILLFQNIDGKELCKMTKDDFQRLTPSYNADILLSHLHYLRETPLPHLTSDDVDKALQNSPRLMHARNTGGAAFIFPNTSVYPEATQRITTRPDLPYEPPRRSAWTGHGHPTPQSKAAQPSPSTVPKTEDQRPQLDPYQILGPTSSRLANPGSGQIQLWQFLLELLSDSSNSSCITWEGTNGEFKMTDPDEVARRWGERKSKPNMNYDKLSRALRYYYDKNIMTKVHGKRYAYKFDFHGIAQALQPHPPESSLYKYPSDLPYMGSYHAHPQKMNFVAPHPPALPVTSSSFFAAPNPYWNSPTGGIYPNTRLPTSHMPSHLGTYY
How it was run: as §1

ELF1 = ELF1 (Homo sapiens, UniProt P32519 1-619); settings: protein: recombinant; tags: N-terminal GST; dsDNA, one strand shown
How it was run: as §1

EHF = target: T5, EHF (Homo sapiens, UniProt Q9NZC4 1-300); settings: protein: recombinant; tags: N-terminal GST; dsDNA, one strand shown
T5 sequence: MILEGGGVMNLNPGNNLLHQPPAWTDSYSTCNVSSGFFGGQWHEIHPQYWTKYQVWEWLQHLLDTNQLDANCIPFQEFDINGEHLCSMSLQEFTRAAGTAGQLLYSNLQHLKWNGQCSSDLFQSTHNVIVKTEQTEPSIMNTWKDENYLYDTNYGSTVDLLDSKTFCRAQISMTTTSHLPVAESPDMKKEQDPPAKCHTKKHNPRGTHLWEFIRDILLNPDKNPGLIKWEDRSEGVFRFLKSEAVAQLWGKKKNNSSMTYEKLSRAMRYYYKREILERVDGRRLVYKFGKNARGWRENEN
How it was run: as §1

SPI1 = SPI1 (Homo sapiens, UniProt P17947 1-270); settings: protein: recombinant; tags: N-terminal GST; dsDNA, one strand shown
How it was run: as §1

SPIB = SPIB (Homo sapiens, UniProt Q01892 1-262); settings: protein: recombinant; tags: N-terminal GST; dsDNA, one strand shown
How it was run: as §1

ELK3 = target: T6, ELK3 (Homo sapiens, UniProt P41970 1-407); settings: protein: recombinant; tags: N-terminal GST; dsDNA, one strand shown
T6 sequence: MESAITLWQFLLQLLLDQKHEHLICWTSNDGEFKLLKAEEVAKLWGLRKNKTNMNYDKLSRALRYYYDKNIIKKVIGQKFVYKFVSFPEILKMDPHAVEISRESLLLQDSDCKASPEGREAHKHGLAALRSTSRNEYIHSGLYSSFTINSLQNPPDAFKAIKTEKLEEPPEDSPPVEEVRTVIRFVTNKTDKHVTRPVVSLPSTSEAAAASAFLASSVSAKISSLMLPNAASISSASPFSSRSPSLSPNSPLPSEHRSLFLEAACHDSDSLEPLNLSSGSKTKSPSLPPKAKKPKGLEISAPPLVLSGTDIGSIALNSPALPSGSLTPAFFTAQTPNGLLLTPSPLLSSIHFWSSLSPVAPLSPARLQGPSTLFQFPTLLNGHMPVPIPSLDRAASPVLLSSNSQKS
How it was run: as §1

FEV = target: T7, FEV (Homo sapiens, UniProt Q99581 1-238); settings: protein: recombinant; tags: N-terminal GST; dsDNA, one strand shown
T7 sequence: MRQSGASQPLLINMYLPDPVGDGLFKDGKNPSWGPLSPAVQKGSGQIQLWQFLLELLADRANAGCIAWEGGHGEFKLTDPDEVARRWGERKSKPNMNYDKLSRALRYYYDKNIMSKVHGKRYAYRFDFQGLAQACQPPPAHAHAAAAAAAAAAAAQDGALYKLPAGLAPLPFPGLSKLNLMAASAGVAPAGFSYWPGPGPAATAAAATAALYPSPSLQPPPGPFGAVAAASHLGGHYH
How it was run: as §1

ETV5 = ETV5 (Homo sapiens, UniProt P41161 1-510); settings: protein: recombinant; tags: N-terminal GST; dsDNA, one strand shown
How it was run: as §1

HSF1 = HSF1 (Homo sapiens, UniProt Q00613 1-529); settings: protein: recombinant; tags: N-terminal GST; chain copies: 3; dsDNA, one strand shown
How it was run: as §1

SPIC = target: T8, SPIC (Homo sapiens, UniProt Q8N5J4 1-248); settings: protein: recombinant; tags: N-terminal GST; dsDNA, one strand shown
T8 sequence: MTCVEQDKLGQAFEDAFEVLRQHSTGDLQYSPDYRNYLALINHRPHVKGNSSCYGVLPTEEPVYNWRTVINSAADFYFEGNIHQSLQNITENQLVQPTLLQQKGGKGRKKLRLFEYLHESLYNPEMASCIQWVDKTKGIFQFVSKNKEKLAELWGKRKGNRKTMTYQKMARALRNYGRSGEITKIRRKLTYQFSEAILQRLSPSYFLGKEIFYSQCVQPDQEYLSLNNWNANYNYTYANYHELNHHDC
How it was run: as §1

ELF4 = ELF4 (Homo sapiens, UniProt Q99607 1-663); settings: protein: recombinant; tags: N-terminal GST; dsDNA, one strand shown
How it was run: as §1

ELK4 = target: T9, ELK4 (Homo sapiens, UniProt P28324-2 1-405); settings: protein: recombinant; tags: N-terminal GST; dsDNA, one strand shown
T9 sequence: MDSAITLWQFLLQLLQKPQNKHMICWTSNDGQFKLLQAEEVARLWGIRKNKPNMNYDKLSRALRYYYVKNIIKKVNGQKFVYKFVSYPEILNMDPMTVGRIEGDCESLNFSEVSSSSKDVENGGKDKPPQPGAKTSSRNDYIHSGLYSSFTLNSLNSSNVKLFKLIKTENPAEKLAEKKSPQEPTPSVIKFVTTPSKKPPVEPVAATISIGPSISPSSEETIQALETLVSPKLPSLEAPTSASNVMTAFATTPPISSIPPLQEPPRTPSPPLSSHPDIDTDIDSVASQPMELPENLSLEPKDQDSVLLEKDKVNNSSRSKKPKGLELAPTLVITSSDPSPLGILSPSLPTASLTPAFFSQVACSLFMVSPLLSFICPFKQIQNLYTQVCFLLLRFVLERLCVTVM
How it was run: as §1

ETV2 = target: T10, ETV2 (Homo sapiens, UniProt O00321 1-342); settings: protein: recombinant; tags: N-terminal GST; dsDNA, one strand shown
T10 sequence: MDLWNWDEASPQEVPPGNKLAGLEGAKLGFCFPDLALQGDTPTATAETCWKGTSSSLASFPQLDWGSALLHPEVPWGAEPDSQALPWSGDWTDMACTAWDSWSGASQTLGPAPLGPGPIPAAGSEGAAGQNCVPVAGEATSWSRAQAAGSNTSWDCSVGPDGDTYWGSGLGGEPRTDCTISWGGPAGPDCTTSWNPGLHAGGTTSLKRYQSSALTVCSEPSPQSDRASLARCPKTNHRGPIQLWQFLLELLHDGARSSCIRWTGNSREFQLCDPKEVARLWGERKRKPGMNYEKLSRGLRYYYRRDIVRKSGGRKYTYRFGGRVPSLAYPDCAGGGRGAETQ
How it was run: as §1

ELF3 = target: T11, ELF3 (Homo sapiens, UniProt P78545 1-371); settings: protein: recombinant; tags: N-terminal GST; dsDNA, one strand shown
T11 sequence: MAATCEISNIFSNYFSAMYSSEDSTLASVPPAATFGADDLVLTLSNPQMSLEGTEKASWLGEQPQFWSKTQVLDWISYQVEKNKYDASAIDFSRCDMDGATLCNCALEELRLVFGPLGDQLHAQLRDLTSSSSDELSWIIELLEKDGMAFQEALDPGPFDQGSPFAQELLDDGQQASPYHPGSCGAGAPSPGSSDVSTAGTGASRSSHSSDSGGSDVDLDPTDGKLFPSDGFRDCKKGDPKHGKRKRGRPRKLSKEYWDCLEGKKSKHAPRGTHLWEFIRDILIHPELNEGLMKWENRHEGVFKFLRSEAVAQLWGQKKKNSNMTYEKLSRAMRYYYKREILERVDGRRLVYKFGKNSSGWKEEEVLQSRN
How it was run: as §1

CRX = CRX (Homo sapiens, UniProt O43186 1-299); settings: protein: recombinant; tags: N-terminal GST; dsDNA, one strand shown
How it was run: as §1

Chain of ELF4 (Q99607 whole entry): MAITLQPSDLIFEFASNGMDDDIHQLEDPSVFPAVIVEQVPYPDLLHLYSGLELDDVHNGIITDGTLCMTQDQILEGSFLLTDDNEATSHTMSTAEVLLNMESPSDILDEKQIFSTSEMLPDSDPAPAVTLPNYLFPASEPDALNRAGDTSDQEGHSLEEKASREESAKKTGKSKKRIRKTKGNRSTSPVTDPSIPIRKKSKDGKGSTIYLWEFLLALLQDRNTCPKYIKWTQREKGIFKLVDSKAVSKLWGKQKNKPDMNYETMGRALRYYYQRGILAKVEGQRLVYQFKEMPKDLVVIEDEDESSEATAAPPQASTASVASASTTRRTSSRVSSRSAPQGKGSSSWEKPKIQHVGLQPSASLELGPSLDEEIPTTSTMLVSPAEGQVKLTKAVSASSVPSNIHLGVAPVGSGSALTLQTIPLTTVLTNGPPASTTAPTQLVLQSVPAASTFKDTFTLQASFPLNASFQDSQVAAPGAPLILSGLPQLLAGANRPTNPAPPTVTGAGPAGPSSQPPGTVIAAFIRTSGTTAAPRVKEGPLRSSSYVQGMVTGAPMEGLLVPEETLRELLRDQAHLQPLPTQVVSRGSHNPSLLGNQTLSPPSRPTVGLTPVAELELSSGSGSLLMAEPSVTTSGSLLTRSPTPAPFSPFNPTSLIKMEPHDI
Chain of ETV5 (P41161 whole entry): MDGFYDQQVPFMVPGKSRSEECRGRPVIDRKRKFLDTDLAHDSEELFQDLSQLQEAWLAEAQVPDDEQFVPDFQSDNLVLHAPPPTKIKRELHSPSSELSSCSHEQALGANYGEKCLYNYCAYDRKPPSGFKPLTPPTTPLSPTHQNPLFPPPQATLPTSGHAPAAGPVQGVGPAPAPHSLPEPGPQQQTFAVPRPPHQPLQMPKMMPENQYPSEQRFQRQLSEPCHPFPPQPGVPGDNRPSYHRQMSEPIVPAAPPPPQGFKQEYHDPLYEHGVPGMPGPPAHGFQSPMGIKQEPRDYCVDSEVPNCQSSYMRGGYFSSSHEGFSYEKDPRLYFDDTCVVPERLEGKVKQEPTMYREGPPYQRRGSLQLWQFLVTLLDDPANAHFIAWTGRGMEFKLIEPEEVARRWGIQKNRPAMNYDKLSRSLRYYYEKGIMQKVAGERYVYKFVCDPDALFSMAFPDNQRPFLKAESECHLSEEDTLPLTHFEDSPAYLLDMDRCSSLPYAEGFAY
Chain of HSF1 (Q00613 whole entry): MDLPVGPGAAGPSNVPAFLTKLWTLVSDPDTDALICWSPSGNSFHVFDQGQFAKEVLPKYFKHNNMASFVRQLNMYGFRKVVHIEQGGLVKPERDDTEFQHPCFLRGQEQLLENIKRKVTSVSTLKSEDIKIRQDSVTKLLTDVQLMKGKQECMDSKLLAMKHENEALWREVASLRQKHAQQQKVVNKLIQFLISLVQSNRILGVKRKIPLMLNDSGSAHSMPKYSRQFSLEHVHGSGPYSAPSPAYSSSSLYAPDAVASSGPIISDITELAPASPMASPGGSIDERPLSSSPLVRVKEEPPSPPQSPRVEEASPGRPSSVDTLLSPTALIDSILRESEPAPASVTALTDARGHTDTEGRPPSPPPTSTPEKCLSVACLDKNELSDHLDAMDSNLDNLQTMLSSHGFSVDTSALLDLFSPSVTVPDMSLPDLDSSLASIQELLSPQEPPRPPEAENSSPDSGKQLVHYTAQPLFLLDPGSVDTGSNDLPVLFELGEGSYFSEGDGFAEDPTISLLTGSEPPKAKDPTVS
Chain of ELF1 (P32519 whole entry): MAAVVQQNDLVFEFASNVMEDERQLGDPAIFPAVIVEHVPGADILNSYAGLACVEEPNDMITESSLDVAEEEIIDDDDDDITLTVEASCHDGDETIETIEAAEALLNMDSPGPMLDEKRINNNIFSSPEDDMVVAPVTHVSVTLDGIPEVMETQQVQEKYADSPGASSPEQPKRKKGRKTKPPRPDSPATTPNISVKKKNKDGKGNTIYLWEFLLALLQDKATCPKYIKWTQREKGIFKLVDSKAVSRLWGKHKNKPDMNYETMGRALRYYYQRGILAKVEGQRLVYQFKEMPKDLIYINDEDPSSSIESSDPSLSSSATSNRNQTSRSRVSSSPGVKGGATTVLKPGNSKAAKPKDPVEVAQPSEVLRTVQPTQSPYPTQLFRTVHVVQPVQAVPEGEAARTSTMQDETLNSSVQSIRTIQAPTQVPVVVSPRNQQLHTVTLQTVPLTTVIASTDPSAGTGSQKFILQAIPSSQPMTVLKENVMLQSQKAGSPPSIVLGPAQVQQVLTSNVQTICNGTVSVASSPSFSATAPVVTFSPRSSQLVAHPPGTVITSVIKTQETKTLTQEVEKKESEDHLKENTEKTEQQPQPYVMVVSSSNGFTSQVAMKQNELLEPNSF
Chain of SPIB (Q01892 whole entry): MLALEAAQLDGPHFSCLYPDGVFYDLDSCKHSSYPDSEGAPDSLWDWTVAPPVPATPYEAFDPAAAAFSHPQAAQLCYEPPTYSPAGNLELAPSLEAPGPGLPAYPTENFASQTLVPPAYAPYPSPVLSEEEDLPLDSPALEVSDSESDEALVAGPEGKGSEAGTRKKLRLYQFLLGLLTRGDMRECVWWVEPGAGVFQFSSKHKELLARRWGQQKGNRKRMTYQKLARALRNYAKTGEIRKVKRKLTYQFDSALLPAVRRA
Chain of CRX (O43186 whole entry): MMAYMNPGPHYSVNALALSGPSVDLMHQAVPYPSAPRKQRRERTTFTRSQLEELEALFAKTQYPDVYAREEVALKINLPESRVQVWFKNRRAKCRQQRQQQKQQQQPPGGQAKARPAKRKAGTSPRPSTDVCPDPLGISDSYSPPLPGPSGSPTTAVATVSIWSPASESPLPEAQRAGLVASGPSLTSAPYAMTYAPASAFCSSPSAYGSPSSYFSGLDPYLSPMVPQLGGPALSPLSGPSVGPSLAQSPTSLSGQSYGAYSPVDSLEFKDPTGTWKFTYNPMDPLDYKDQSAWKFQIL

Sequence: AGTTAA
- binding signal (FLI1): 1.02 fold enrichment (6-mer frequency, TF over GST control)
- binding signal (ELK1): 1.09 fold enrichment (6-mer frequency, TF over GST control)
- binding signal (GABPA): 1.05 fold enrichment (6-mer frequency, TF over GST control)
- binding signal (ERG): 1.12 fold enrichment (6-mer frequency, TF over GST control)
- binding signal (ELF1): 1.01 fold enrichment (6-mer frequency, TF over GST control)
- binding signal (EHF): 1.08 fold enrichment (6-mer frequency, TF over GST control)
- binding signal (SPI1): 1.13 fold enrichment (6-mer frequency, TF over GST control)
- binding signal (SPIB): 1.08 fold enrichment (6-mer frequency, TF over GST control)
- binding signal (ELK3): 1.04 fold enrichment (6-mer frequency, TF over GST control)
- binding signal (FEV): 1.05 fold enrichment (6-mer frequency, TF over GST control)
- binding signal (ETV5): 1.1 fold enrichment (6-mer frequency, TF over GST control)
- binding signal (HSF1): 1.15 fold enrichment (6-mer frequency, TF over GST control)
- binding signal (SPIC): 1.05 fold enrichment (6-mer frequency, TF over GST control)
- binding signal (ELF4): 1.15 fold enrichment (6-mer frequency, TF over GST control)
- binding signal (ELK4): 1.15 fold enrichment (6-mer frequency, TF over GST control)
- binding signal (ETV2): 1.2 fold enrichment (6-mer frequency, TF over GST control)
- binding signal (ELF3): 1.09 fold enrichment (6-mer frequency, TF over GST control)
- binding signal (CRX): 1.51 fold enrichment (6-mer frequency, TF over GST control)
